Rce1 inh – yeast Ras-converting enzyme inhibition; calls only; AID 2563; yeast membranes, quenched prenylated peptide cleavage fluorescence; hit rate 0.27% among 290,000; Q03530;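 active means fall in fluorescence gain of 50% or more versus controls, with final raw signal at or below 3038400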;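 further: plate controls were neutral control wells for no effect and wells lacking membranes for full effect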
Target sequence (Q03530 whole entry, looked up): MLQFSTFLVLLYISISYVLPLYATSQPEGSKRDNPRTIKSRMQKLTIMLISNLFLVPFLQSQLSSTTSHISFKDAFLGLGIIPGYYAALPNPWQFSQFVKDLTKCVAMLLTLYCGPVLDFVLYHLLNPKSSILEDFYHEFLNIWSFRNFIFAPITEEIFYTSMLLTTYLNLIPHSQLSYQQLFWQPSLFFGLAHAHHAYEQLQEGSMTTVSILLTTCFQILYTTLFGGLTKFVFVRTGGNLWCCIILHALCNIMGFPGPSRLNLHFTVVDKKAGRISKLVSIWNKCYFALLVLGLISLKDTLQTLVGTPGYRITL
Statin myotox sup – protects C2C12 myotubes from simvastatin toxicity. hit rate 0.78% among 330,000. ATP luminescence, 48 h; scaled: DMSO 0, geranylgeraniol control 100. rescue of ATP level, % at 7.49 µM;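 active means mean ATP rescue above about 67%, or every replicate alone reaching that limit, limit read from the data, passing the limit was not always enough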;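 further: myotubes were challenged with 10 µM simvastatin during compound exposure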
PGC1a acetyl inh – lowers PGC1a acetylation signal in U2OS cells; inhibition, % at 15.6 µM; AlphaScreen anti-acetyl-lysine; with virally co-expressed GCN5 acetyltransferase; hit rate 0.17% among 350,000; AID 651687;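 active means every replicate shows inhibition of at least 40%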;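 further: 0% = neutral control wells and 100% = positive control wells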
AI-2 QS mod – modulates the Vibrio harveyi AI-2 quorum sensing system; Vibrio harveyi JMH597 AI-2 luminescence/OD600 ratio, 9 h; stronger effect = lower value; strain lacks LuxN and CqsS sensors; 0 = neutral-control median; activity change, % at 7.5 µM; hit rate 0.4% among 300,000; AID 2094; in the data active means activity change below about -75%, passing the limit was not always enough;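 further: luminescence divided by OD600 gain over 9 h not by final OD600 alone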
HIF activator – HIF pathway transcriptional activation | U2OS HRE-luciferase reporter, luminescence; normalized: DMSO 0%, desferrioxamine 100% | activation, % at 7.5 µM (by protocol) | hit rate 0.32% among 300,000 | AID 1910;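 active means mean activation of at least 10% of the iron chelator positive control signal, with at least half of replicates also reaching 10%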
Numbers without * were called inactive; i = inactive; · = no result given; + = active, no number. Shown are actives, neighbours in structure and some others; about 1.3% of the full set was active somewhere.

SMILES | Rce1 inh | Statin myotox sup | PGC1a acetyl inh | AI-2 QS mod | HIF activator
Cc1cc(C)n(C(=O)c2ccc(S(=O)(=O)NCC3CCCO3)cc2)n1 (configuration not stated) | i | 112* | 2 | 26 | 0
O=C(C[C@H]1CC[C@@H]2[C@H](COC[C@@H](O)CN2C(=O)Nc2ccc(F)cc2)O1)NCCc1ccccc1 | · | -27 | 7 | · | ·
COC(=O)c1cnn2c3c(c(C)nc12)CCCC3 | + | · | -3 | 34 | 3
CC1(c2ccc(OCC#N)cc2)C=C(c2ccc(OCC#N)cc2)n2nc(C(F)(F)F)nc2N1 (configuration not stated) | + | · | · | 13 | 0
C[C@H](CO)N1C[C@H](C)[C@@H](CN(C)C(=O)NC2CCCCC2)Oc2c(NC(=O)NC3CCCCC3)cccc2C1=O | · | 16 | 9 | · | ·
COc1ccccc1/C=N/NC(=O)c1cccc(OC(F)(F)C(F)F)c1 | i | · | · | 1 | ·
CCOc1cccc(-c2c(C(=O)N/N=C/c3c(F)cccc3Cl)nnn2-c2nonc2N)c1 | + | 0 | 5 | -26 | 0
Cc1ccccc1C(=O)Nc1nnc(-c2ccc(C(C)(C)C)cc2)s1 | i | · | 10 | 14 | 1
O=C(CSc1nnnn1-c1cccc2c1CCCC2)N1CCCCC1 | i | 105* | -3 | 10 | 0
CC(C)NC(=O)NCC[C@H]1CC[C@@H](NS(=O)(=O)c2ccccc2)[C@@H](CO)O1 | · | · | -12 | · | ·
COc1ccc(Br)cc1/C=C/c1ccc2cccc(O)c2n1 | i | 68* | -9 | 12 | 0
Cc1cccc(/C=N/NC(=O)Cc2ccc(Cl)cc2)c1O | i | 7 | 10 | -71 | 0
CSC(=S)N/N=C/c1ccccc1 | i | 87* | -20 | 9 | 1
COc1ccccc1CNC(=O)c1cccc(NC(=O)c2ccccc2)c1 | i | · | · | 6 | 26*
COc1ccccc1NC(=O)CCc1c(C)[nH]c(=O)c(C#N)c1C | i | 97* | 12 | 13 | 0
CC(OC(=O)c1ccccc1NS(=O)(=O)c1cccc(N)c1)C(=O)N(C)Cc1ccccc1 (configuration not stated) | i | 86* | 9 | 4 | 0
COc1ccc(C(=O)CC(=O)Nc2ccc([N+](=O)[O-])cc2)cc1 | i | 8 | 0 | -90* | 0
Cc1cc(NC(=O)c2ccc(S(=O)(=O)N(C)CC3CCCO3)cc2)no1 (configuration not stated) | i | · | · | 16 | 0
C[C@@H]1CN([C@H](C)CO)C(=O)Cc2cc(NC(=O)CCCCCC(=O)Nc3ccccc3N)ccc2O[C@H]1CN(C)Cc1ccc(Oc2ccccc2)cc1 | · | 104* | -1 | · | ·
Cc1ccc(-c2nc3ncccc3o2)cc1NC(=O)c1ccc([N+](=O)[O-])o1 | i | 233* | -14 | 26 | 0
C[C@H](CO)N1C[C@H](C)[C@H](CN(C)CC2CCCCC2)OCCCC[C@H](C)Oc2ccc(NC(=O)Nc3ccc(F)cc3)cc2C1=O | · | · | -12 | · | ·
COC(=O)c1ccc2nc3c(cc2c1)[C@@H]1CCN2C(=O)CCC[C@H](C3)[C@H]12 | · | 19 | -15 | · | ·
COCC(=O)Nc1ccc2c(c1)[C@@H]1C[C@H](CC(=O)NCCc3ccccc3)O[C@H](CO)[C@@H]1O2 | · | -1 | -10 | · | ·
Cc1nn(-c2ccccn2)c2c1-c1nc(N)ncc1CC2 | i | 115* | 28 | 10 | 7
Cc1ccc(C)c(NC(=O)CCC(=O)N/N=C/c2cc([N+](=O)[O-])ccc2O)c1 | i | 0 | 9 | 404 | 0
SMILES | Rce1 inh | Statin myotox sup | PGC1a acetyl inh | AI-2 QS mod | HIF activator
CCCC1CC(CCc2ccccc2)OS(=O)(=O)N1 (configuration not stated) | i | 95* | -3 | -32 | 0
CO[C@@H]1CN(C)C(=O)c2cc(NC(=O)Nc3ccccc3)ccc2OC[C@@H](C)N(C(=O)CC2CC2)C[C@H]1C | · | 7 | -3 | · | ·
CCSc1cc(C)nc2c(-c3ccccc3)c(C)nn12 | i | 11 | -4 | 3 | 0
C[C@@H]1CN([C@@H](C)CO)C(=O)c2cccc(NS(=O)(=O)c3ccccc3)c2O[C@@H]1CN(C)Cc1ccc(Oc2ccccc2)cc1 | · | 10 | -24 | · | ·
CNC[C@@H]1OCCCC[C@H](C)Oc2ccc(NC(=O)Nc3cccc4ccccc34)cc2C(=O)N([C@H](C)CO)C[C@@H]1C | · | -5 | -17 | · | ·
CC(C)NC(=O)N(C)C[C@@H]1Oc2cc(C#C[C@@H](C)O)ccc2S(=O)(=O)N([C@H](C)CO)C[C@H]1C | · | 22 | 3 | · | ·
C[C@@H]1CCCCO[C@H](CN(C)S(=O)(=O)c2ccc(F)cc2)[C@@H](C)CN([C@@H](C)CO)C(=O)c2cc(NC(=O)Cc3ccccc3)ccc2O1 | · | -90 | 8 | · | ·
COc1cnc(-c2ccccn2)nc1N(C)c1ccccc1 | i | -2 | · | -24 | 114*
Cc1ccc(Nc2cc(C)nc(NCc3ccccc3)n2)cc1 | i | · | · | -92* | 0
O=C(Nc1ccccn1)c1ccccc1 | · | -12 | -5 | · | ·
COCC(=O)N(C)C[C@@H]1Oc2cc(C3=CCCC3)ccc2S(=O)(=O)N([C@@H](C)CO)C[C@@H]1C | · | -4 | -11 | · | ·
CCC/C(=C1/c2ccccc2C(=O)N1c1ccccc1)c1ccc2c(c1)OCCO2 | · | 115* | 4 | · | ·
CCCCOc1nc2ccccc2nc1C(C#N)C(=O)NC1CCCCC1 (configuration not stated) | i | 108* | -2 | 13 | 0
N#Cc1cc2c(nc1SCC(=O)N1CCCCC1)CCCCC2 | i | 117* | -3 | 27 | 0
Cc1cccc(/C=N\NC(=O)c2ccc(Cl)cc2)c1O | i | · | 23 | 5 | 42*
C/C(NCc1cccnc1)=C(\C#N)C(=O)NCc1ccccc1 | i | 104* | 5 | 13 | 0
CCCn1c(O)c(N=NC(=O)CNC(=O)Cc2ccc(OC)cc2)c2ccccc21 | + | -4 | 7 | -11 | 0
C[C@@H]1CN([C@@H](C)CO)C(=O)Cc2cc(NC(=O)C3CCCCC3)ccc2O[C@H]1CN(C)CC1CCCCC1 | · | 22 | -6 | · | ·
Cc1ccccc1S(=O)(=O)N[C@H]1CC[C@H](CCn2cc(Cc3ccccc3)nn2)O[C@@H]1CO | · | 2 | 61* | · | ·
CCOC(=O)Cn1c(=O)c2c(nc3n2CCN3Cc2ccccc2)n(C)c1=O | i | 134* | 4 | 10 | 0
O=C(C[C@@H]1C[C@@H]2c3cc(NC(=O)NC4CCCCC4)ccc3O[C@@H]2[C@@H](CO)O1)NC1CCCC1 | · | · | 1 | · | ·
CCCCCCSc1cc(-c2nc3cc(C)ccn3c2NCCCC)ccc1OC | + | -16 | · | 20 | -3

Screening results: PubChem, Broad Institute
